Sampled rows, rich in hits. Any-hit rate of the full collection: about 0.45%.
pAkt inh – inhibitors of Akt phosphorylation | activity change, % for hits at 50 µM | AID 651550 | Neuro2A IGF-stimulated pAkt S473 HTRF, 20 min; hits give low values | hit rate 0.32% among 360,000; in the data active = activity change below about -80%; inconclusive = mostly about -51% to -80%
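Neuro2A cells (4,500/well, DMEM with 0.5% FBS) were treated with compound at a single 50 µM final concentration, stimulated with 6 nM IGF for 20 min at 37 °C, and lysed. Phospho-Akt Ser473 was read by HTRF as 665/615 ratio ×10^4.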
CXXC DNA block – MLL CXXC-DNA interaction inhibition; AID 2662; Potency, µM (highest dose often 115 µM), most hits filed as inhibitors; hit rate 0.037% among 290,000; Q03164; MLL-CXXC / FITC-HOXA9 DNA fluorescence polarization; active = well fitted inhibition curve with a large enough effect in the polarisation, with a control signal flat, not every such curve was filed as active; inconclusive = small, poorly fitted or top-dose-only effect, or effect the other way, or a change in a side signal; inactive = no such curve, though single readings can be large or run the other way; the % refers to the polarisation
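Fluorescence polarization: 7 uM MLL-CXXC (stock) preincubated 5 min with compounds, then 50 nM fluorescein-HOX-A9 DNA (stock) added; 30 min ambient. Buffer 50 mM Tris-HCl pH 7.5, 50 mM NaCl, 1 mM DTT, 0.05% BSA.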
Menin-MLL FL inh – menin-MLL binding inhibition, fluorescein peptide | Fluorescence polarization, fluorescein-MLL peptide displacement from menin | FP activity change, % at 61.4 µM | 290,000 tested, under 10 active; active = well fitted curve in the direction sought with a large enough effect in the polarisation, not every such curve was filed as active; inconclusive = small, poorly fitted or top-dose-only effect, or effect the other way, or a change in a side signal; inactive = no such curve, though single readings can be large or run the other way; the % refers to the polarisation
MBNL1-CUG inh – MBNL1-poly(CUG) RNA binding inhibition; Q9NR56; TR-FRET MBNL1-His/biotin-(CUG)12 binding, 665/545 ratio; Potency, µM (doses to about 57.5 µM), usual class: inhibitors; hit rate 0.036% among 280,000; active = well fitted inhibition curve with a large enough effect in the signal ratio, with a control signal flat, not every such curve was filed as active; inconclusive = small, poorly fitted or top-dose-only effect, or effect the other way, or a change in a side signal; inactive = no such curve, though single readings can be large or run the other way; the % refers to the signal ratio
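Compounds (final 92 nM to 58 uM) are added to His-tagged MBNL1 and biotin-(CUG)12, then terbium anti-His antibody and streptavidin-XL665 (5 nM final). After 60 min at room temperature, the 665/545 nm ratio is read.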
S-ASM inh – inhibitors of human secretory acid sphingomyelinase. Potency, µM (titrated, usually from 57.5 µM), actives largely listed as inhibitors. placental ASM, HMU-PC fluorogenic substrate, 60 min. hit rate 0.006% among 340,000
Target sequence (P17405 47-631 limits assumed): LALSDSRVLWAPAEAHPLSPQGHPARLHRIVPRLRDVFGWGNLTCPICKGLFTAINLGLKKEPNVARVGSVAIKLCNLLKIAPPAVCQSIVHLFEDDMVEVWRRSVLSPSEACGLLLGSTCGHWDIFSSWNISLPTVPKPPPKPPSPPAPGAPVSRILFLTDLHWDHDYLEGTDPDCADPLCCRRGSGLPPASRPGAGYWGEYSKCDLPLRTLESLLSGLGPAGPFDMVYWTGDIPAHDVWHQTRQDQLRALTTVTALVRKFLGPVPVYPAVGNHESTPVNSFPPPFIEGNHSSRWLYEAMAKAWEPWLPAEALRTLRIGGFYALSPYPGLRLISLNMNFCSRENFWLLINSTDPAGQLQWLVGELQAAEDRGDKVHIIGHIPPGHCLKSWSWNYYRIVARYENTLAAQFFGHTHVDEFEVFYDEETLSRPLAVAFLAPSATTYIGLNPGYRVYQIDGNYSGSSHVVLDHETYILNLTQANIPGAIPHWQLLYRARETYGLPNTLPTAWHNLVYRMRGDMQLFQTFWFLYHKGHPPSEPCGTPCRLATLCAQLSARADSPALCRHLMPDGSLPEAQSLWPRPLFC
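qHTS format. ASM enzyme prepared from human placenta hydrolyses the fluorogenic substrate HMU-PC0 (9 uM final) over 60 min at 37 °C after a 10 min compound preincubation.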
Menin MLL FP TR – menin-MLL binding inhibition, Texas Red mutant peptide; hit rate 0.23% among 270,000; Potency, µM (titrated, usually from 61.6 µM), most hits filed as inhibitors; O00255; Menin + Texas Red MLL mutant peptide, fluorescence polarization; active = well fitted inhibition curve with a large enough effect in the polarisation, with a control signal flat, not every such curve was filed as active; inconclusive = small, poorly fitted or top-dose-only effect, or effect the other way, or a change in a side signal; inactive = no such curve, though single readings can be large or run the other way; the % refers to the polarisation
MBNL1-CUG FRET – confirmation of inhibitors of human MBNL1-poly(CUG) RNA binding; shares compounds with MBNL1-CUG inh; TR-FRET MBNL1-His / biotin-(CUG)12 binding, 60 min; Potency, µM (titrated, usually from 57.6 µM), actives largely listed as inhibitors; hit rate 50% among 140
MBNL1-CUG Alpha – blocks MBNL1 binding to (CUG)12 RNA in AlphaScreen; AlphaScreen MBNL1-His / biotin-(CUG)12 binding; shares compounds with MBNL1-CUG inh; hit rate 30% among 140; Potency, µM (top dose mostly 57.7 µM), hits mostly inhibitors
MBNL1 HTRF CS – counter-screen for MBNL1-poly(CUG) RNA binding inhibitors. shares compounds with MBNL1-CUG inh. His-Menin/biotin-MLL peptide TR-FRET counterscreen. Potency, µM (series often up to 57.6 µM), most hits filed as inhibitors. hit rate 20% among 120. AID 651843
Each line names hits and unclear results; the compound was inactive in the other large screens (follow-up assays come after a bar, where shown). Unless noted, calls come from the whole dose curve; as a rule, active = well fitted curve in the direction sought with a large enough effect; inconclusive = small, poorly fitted or top-dose-only effect, or another doubt; inactive = no such curve, though single readings can be large; an effect the other way counts as inactive or inconclusive.

Oc1ccccc1C1=Nc2nc3ccccc3n2C(c2ccccc2)C1 (stereo not drawn)	Menin-MLL FL inh inconclusive, MBNL1-CUG inh inconclusive
CCOC(=O)c1ccc(-n2c(=O)[nH]c3ccccc3c2=O)cc1	none
O=C(Nc1ccc(Cl)c(Cl)c1)Nn1cnnc1	MBNL1-CUG inh 7.9µM | MBNL1-CUG FRET 6.5µM | MBNL1-CUG Alpha inactive | MBNL1 HTRF CS 33µM
COC(=O)Nc1csc2c1NC(=O)CCCC2	none (no result: MBNL1-CUG inh) | MBNL1-CUG FRET 26µM | MBNL1-CUG Alpha 10µM | MBNL1 HTRF CS inactive
Cc1ccc(NC(=O)Nn2cnnc2)cc1Cl	MBNL1-CUG inh 40µM (no result: Menin-MLL FL inh, Menin MLL FP TR) | MBNL1-CUG FRET 26µM | MBNL1-CUG Alpha inactive | MBNL1 HTRF CS inconclusive
O=C(Nc1ccc(Br)cc1)Nn1cnnc1	MBNL1-CUG inh 32µM (no result: Menin-MLL FL inh, Menin MLL FP TR) | MBNL1-CUG FRET 41µM | MBNL1-CUG Alpha inactive | MBNL1 HTRF CS inconclusive
O=S(=O)(c1ccc(Cl)cc1)c1cc(O)ccc1O	none
COc1ccc(Cc2n[nH]c(=S)n2NC(=O)Nc2ccc(Cl)c(Cl)c2)cc1	MBNL1-CUG inh 14µM (no result: Menin MLL FP TR) | MBNL1-CUG FRET 10µM | MBNL1-CUG Alpha inactive | MBNL1 HTRF CS 41µM
COc1ccccc1NC(=O)c1csc2c1CCCC2	none
CCc1ccc(NC(=O)Nn2cnnc2)cc1	none (no result: Menin-MLL FL inh, Menin MLL FP TR)
NC[C@H](O)c1ccc(O)c(O)c1	Menin MLL FP TR inconclusive (no result: pAkt inh, MBNL1-CUG inh) | MBNL1-CUG FRET 6.5µM | MBNL1-CUG Alpha inconclusive | MBNL1 HTRF CS inconclusive
CC(=O)OCCNc1cc(N2CCN(C)CC2)c2noc3c2c1C(=O)c1ccccc1-3	CXXC DNA block inconclusive, Menin-MLL FL inh inconclusive, MBNL1-CUG inh inconclusive, Menin MLL FP TR inconclusive
O=C(OCc1cc2ccccc2[nH]c1=O)c1ccco1	none
CCOC(=O)CCCCC(=O)c1[nH]c(=O)[nH]c1Cn1ccnc1	MBNL1-CUG inh 40µM | MBNL1-CUG FRET 41µM | MBNL1-CUG Alpha inconclusive | MBNL1 HTRF CS inactive
Cc1cc(C)cc(NC(=O)Nn2cnnc2)c1	MBNL1-CUG inh inconclusive (no result: S-ASM inh)
